# The list is not random: actives were taken first. Their share in the collection is about 8.7%.
# Pf growth 96h – P. falciparum growth inhibition at 96 hour, primary screen for plastid delayed-death inhibitors; P. falciparum luciferase reporter growth, 96 h; Potency, µM (series often up to 28.7 µM), for inactives: at the top dose activity change, negative = inhibition, most hits filed as inhibitors; 320,000 compounds, 6.9% hits
#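 Parasite growth measured via integrated firefly luciferase reporter in P. falciparum. Infected erythrocytes at 2% hematocrit, 0.05% parasitemia final were treated 96 hours at 37 C under 5% CO2, and luminescence was read.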
# Pf growth 48h – inhibits P. falciparum growth in the first generation, 48 h | P. falciparum luciferase growth in erythrocytes, 48 h | Potency, µM (titrated, usually from 28.7 µM), for the others: top-dose activity change, negative = inhibition, most hits filed as inhibitors | 310,000 compounds, 5.9% hits | AID 504832
#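 In quantitative HTS format, infected erythrocytes bearing luciferase-reporter parasites were treated for a single generation at 37 C. Luminescence after adding detection reagent served as the growth measure.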
# AMA1-RON2 inh – disrupts binding of P. falciparum AMA1 to RON2. AID 720542. AlphaScreen AMA1-biotinylated RON2 peptide binding. 360,000 compounds, 0.2% hits. Potency, µM (highest dose often 58.2 µM), for inactives: top-dose activity change, negative = inhibition, most hits filed as inhibitors;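 further: 0% = vehicle wells and -100% = peptide control; nearly all actives have a fitted effect of over 45% in size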
#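 AMA1 (3D7) with his tag at 25 nM final met compounds first, then biotinylated RON2 peptide at 25 nM; detection used donor plus acceptor beads, 10 µg/mL apiece, read by AlphaScreen after 30 min at room temperature.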
# Vaccinia Venus – vaccinia inhibition (Venus reporter). Vaccinia virus Venus reporter expression, fluorescence. Potency, µM (titrated, usually from 36.5 µM), for the others: at the highest dose activity change, negative = inhibition, usual class: inhibitors. 330,000 compounds, 0.46% hits. AID 720580; calls by dose curve; tested in A549 cells; further: nearly all actives have a fitted effect of over 30% in size
# Vaccinia mCherry – inhibitors of vaccinia virus infection (mCherry reporter signal); Vaccinia virus mCherry reporter infection, fluorescence; Potency, µM (top dose mostly 36.5 µM), inactives show at the highest dose activity change, negative = inhibition, hits mostly inhibitors; 310,000 compounds, 0.63% hits; AID 720579; calls by dose curve; tested in A549 cells; further: nearly all actives have a fitted effect of over 35% in size
# The depositor's hits bear a star; i = inactive; ? = inconclusive; · = no result given; ! = repeats disagree; [ ] = dose if it differs, or a comment. Unless noted, the call rests on the fitted dose curve; in most records, active means well fitted curve in the direction sought with a large enough effect; inconclusive means small, poorly fitted or top-dose-only effect, or another doubt; inactive means no such curve, though single readings can be large; an effect the other way counts as inactive or inconclusive. Unless noted, on the % scale 0 is the no-effect control and ±100 the full control effect; potency means the concentration at half of the fitted maximal effect.
SMILES,Pf growth 96h,Pf growth 48h,AMA1-RON2 inh,Vaccinia Venus,Vaccinia mCherry
CC(=O)N(c1ccc2ccccc2c1)C1SC(=O)N(c2cccc(C)c2)C1=O (stereo unspecified),·,·,·,-9.0%,-7.1%
O=C(O)CNC(=O)C(c1ccccc1)c1ccccc1,-22.7%,13.1µM*,-16.2%,-15.1%,-6.0%
Cc1ccccc1-c1nnc(CN2CCN(c3cccc(C)c3C)CC2)o1,·,·,·,-2.7%,0.6%
C#Cc1ccc([C@@H]2C=C(C(=O)N3CCN(Cc4ccc5c(c4)OCO5)CC3)O[C@H](OCC)[C@H]2CCCO)cc1,-19.8%,-79.4%,5.2%,?,-6.6%
Cc1c(C(=O)Nc2ccc(F)cc2)oc2ccc(S(=O)(=O)N3CCC4(CC3)OCCO4)cc12,?,9.28µM*,24.6%,·,·
C[n+]1ccn(CC(=O)c2cc(C(C)(C)C)c(O)c(C(C)(C)C)c2)c1,20.4%,9.28µM*,-1.2%,·,·
CC(C)(C)n1ncc2c(=O)n(CC(=O)NCCc3ccccc3)cnc21,96.4%,34.8%,0.0%,-4.0%,-16.5%
O=C(NCCS(=O)(=O)N1CCN(c2ccc(F)cc2)CC1)C12CC3CC(CC(C3)C1)C2,-8.9%,11.7µM*,5.9%,?,?
C[C@@H]1CC[C@H]2[C@@H](C)C(=O)O[C@@H]3O[C@@]4(C)CC[C@@H]1[C@]32OO4,0.0033µM*,0.0033µM*,3.3%,-8.5%,-11.0%
COc1ccccc1N1CCN(C(=O)CCc2nnc3ccc(N4CCC(C)CC4)nn23)CC1,-19.0%,10.4µM*,-8.6%,·,·
CC(=O)Nc1ccc(NC(=O)c2cc(C3CC3)nc3c2cnn3C(C)C)cc1,-24.8%,?,-5.1%,1.0%,?
CCc1ccccc1NC(=O)Cn1c(=O)n(Cc2ccc(OC)cc2)c(=O)c2oc3ccccc3c21,·,·,·,-16.0%,-17.6%
CS(=O)(=O)Cc1nc2ccccc2oc1=O,6.57µM*,?,-25.9%,-13.0%,·
COc1ccc(OC)c(NC(=O)c2ccc3c(c2)c(C)c(C)n3Cc2ccc(F)cc2)c1,·,·,·,-6.1%,-17.8%
CCc1ccc(NC(=O)Cn2cnc3nc4c(cc3c2=O)CCCC4)cc1,·,·,·,5.6%,-4.9%
COC(=O)c1c(NC(=O)c2ccco2)sc2c1CC(C)(C)NC2(C)C,16.5µM*,-1.0%,14.8%,-17.5%,-4.3%
Cc1oc(-c2ccccc2NC(=O)c2ccccc2)nc1CNC(=O)c1c(-c2ccccc2)noc1C,·,·,·,-16.2%,-18.7%
CCN1C(=O)[C@@H]2[C@@H](c3ccc(-c4ccc(Cl)c(Cl)c4)c(OC)c3)N3CCCC[C@@]3(C(=O)OC)[C@@H]2C1=O,?,2.62µM*,-3.8%,-28.4%,-1.0%
COC(=O)C1=C(c2cccc(OCc3ccccc3)c2)C[C@@H]2CC[C@H]1N2C(=O)NCc1cccc(OC)c1,4.15µM*,10.4µM*,-11.7%,-18.6%,?
Cc1c(C(=O)N2CCOCC2)oc2c1C(=O)CC(C)(C)C2,11.7µM*,2.7%,-5.9%,-4.5%,-7.6%
CC1CCN(C(=O)CN2CCSc3ccccc32)CC1,·,·,·,6.2%,-6.6%
CCc1ccccc1NS(=O)(=O)c1ccc2[nH]cc(C(=O)N(CC)Cc3ccccc3)c(=O)c2c1,·,·,·,-5.0%,-17.0%
CCCOc1c(Br)cc(C2C3=C(CCCC3=O)N(C)C3=C2C(=O)CCC3)cc1OC,-17.7%,9.28µM*,3.1%,-6.7%,-1.1%
CCCCNc1c(-c2ccc(SC(C)CC)cc2)nc2cnccn12 (stereo unspecified),·,·,28.2%,22.4µM*,31.6µM*
O=S(=O)(Cc1cc(NCc2ccccc2)nc(-c2ccccn2)n1)c1ccccc1,8.28µM*,?,54.9%,?,-24.0%
SMILES,Pf growth 96h,Pf growth 48h,AMA1-RON2 inh,Vaccinia Venus,Vaccinia mCherry
COc1ccc(S(=O)(=O)N(CCc2ccccc2)CC(=O)Nc2cc(Cl)ccc2C)cc1,·,·,·,-2.1%,-20.0%
O=C(O)CSc1nnc(-c2ccc(Cl)cc2)n1-c1ccccc1,9.28µM*,37.0%,·,·,·
Cc1ccc(NC(=O)C2C3C=CC4(O3)C2C(=O)N(CCN2CCOCC2)C4C(=O)NC2CCCCC2)cc1C (stereo unspecified),?,-5.3%,-10.1%,-2.5%,-4.4%
Cc1ccc(-c2nnc(NC(=O)CCS(=O)(=O)c3ccccc3)o2)c(C)c1,1.0%,14.7%,66.9%,-29.1%,-3.3%
Cc1ccc2onc(CNC(=O)NCc3ccccc3)c2c1,·,·,·,-10.0%,-3.4%
COc1ccc(NC(=O)c2nnn(Cc3nc(-c4cc(Br)ccc4OC)oc3C)c2C)cc1,·,·,·,-24.0%,-23.1%
CCN(CC)c1ccc(C(=O)NCc2ccc3c(c2)CCN3C(=O)c2ccccc2)cc1,·,·,·,-12.1%,-19.1%
Cc1cccc(NC(=O)COc2coc(CN3CCN(c4ccccc4)CC3)cc2=O)c1,?,9.28µM*,-12.1%,-2.9%,-16.2%
CCOC(=O)N1CCC(N2CCN(S(=O)(=O)c3ccc4ccccc4c3)CC2)CC1,11.7µM*,·,?,-29.9%,-16.7%
COC(=O)C1=C(c2ccc(OC(F)(F)F)cc2)C[C@@H]2CC[C@H]1N2C(=O)NCc1ccc(F)cc1,?,?,12.4%,?,-2.1%
CCCCN(C)CCNC(=O)Cn1c(=O)sc2ccccc21,8.28µM*,·,-5.6%,·,·
COc1ccc(/C=N/NC(=O)c2ccncc2)cc1[N+](=O)[O-],4.15µM*,28.9%,16.6%,·,·
COc1ccc(Nc2nn(-c3ccc(OC(F)(F)F)cc3)nc2C(C)=O)cc1,·,·,·,-5.8%,-4.7%
CCc1nnc2n1N=C(c1ccc(-c3cc(Cl)ccc3Cl)o1)CS2,9.28µM*,·,24.4%,·,·
COc1cccc(NC(=O)Cc2c(O)c3ccccc3[nH]c2=O)c1,?,·,2.6%,4.7%,·
O=C(/C=C/Nc1ccccc1Oc1ccccc1)c1ccco1,?,10.4µM*,-24.9%,-6.1%,-7.4%
CCn1nnnc1SCC(=O)Nc1ccc(OC)cc1,14.7µM*,24.4%,13.9%,-3.7%,-13.4%
COc1ccc(C[C@H](N)C(=O)N[C@H]2[C@@H](O)[C@H](n3cnc4c(N(C)C)ncnc43)O[C@@H]2CO)cc1,0.165µM*,0.104µM*,26.4%,1.58µM*,1.26µM*
Cc1ccc(C(=O)NCCOC23CC4CC(CC(C4)C2)C3)cc1,2.08µM*,2.94µM*,-0.4%,-26.4%,-8.5%
O=C(Nc1cc(Cl)cc(Cl)c1)c1ccc(F)c(S(=O)(=O)NC2CCCC2)c1,·,·,·,-27.0%,-23.4%
COc1ccccc1N1CCN(Cc2cccc(OC)c2OC)CC1,·,-5.9%,-20.5%,·,·
COc1cc(-c2nnc(NC(=O)CCS(=O)(=O)c3ccc(F)cc3)o2)cc(OC)c1OC,?,-15.4%,39.1%,?,?
O=[N+]([O-])c1ccc(N2CCN(C(=S)Nc3ccc(F)cc3)CC2)cc1,31.0%,?,2.0%,-9.9%,-25.3%
CCCC(=O)N(Cc1cccnc1)c1nc2c(OC)ccc(Cl)c2s1,11.7µM*,?,1.5%,-15.5%,-17.0%
